In PubChem BioAssay AID1851 (National Center for Advancing Translational Sciences (NCATS), 2009):
In all, about 16,000 compounds went through this assay and about 5,700 (36%) were called active. Roughly 24% stayed inconclusive and do not appear here. The list shows a part of the results. Unmarked numbers belong to inactive results. Calls follow the shape of the dose curve; as a rule, active = well fitted curve in the direction sought with a large enough effect; inconclusive = small, poorly fitted or top-dose-only effect, or effect the other way; inactive = no such curve, though single readings can be large or run the other way.

What follows are compounds tested against Cytochrome P450 1A2 (Homo sapiens) (UniProt P05177) (assay: Cytochrome panel assay with activity outcomes). Conditions: recombinant CYP, pro-luciferin dealkylation, luminescence, p450-cyp1a2; series mostly up to 57.1 µM.
% is scaled to controls: 0 for no effect and ±100 for the full control effect.

Sequence of Cytochrome P450 1A2 (Homo sapiens) (P05177 whole entry, looked up): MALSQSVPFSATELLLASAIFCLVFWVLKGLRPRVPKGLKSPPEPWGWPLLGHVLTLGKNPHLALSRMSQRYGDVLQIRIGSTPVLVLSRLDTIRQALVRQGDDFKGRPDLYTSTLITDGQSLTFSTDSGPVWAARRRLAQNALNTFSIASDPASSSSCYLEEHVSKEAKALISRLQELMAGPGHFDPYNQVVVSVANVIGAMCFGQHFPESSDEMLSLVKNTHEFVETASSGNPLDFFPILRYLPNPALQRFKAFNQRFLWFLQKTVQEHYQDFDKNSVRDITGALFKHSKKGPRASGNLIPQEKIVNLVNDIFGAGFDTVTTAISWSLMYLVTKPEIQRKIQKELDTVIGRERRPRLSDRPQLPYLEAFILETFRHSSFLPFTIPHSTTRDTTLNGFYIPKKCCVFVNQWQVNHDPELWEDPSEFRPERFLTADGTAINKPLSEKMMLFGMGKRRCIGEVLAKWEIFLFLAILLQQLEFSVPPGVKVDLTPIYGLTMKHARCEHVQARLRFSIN

| SMILES | AC50 | activity, negative = inhibition |
| --- | --- | --- |
| O=C(Nc1ccccc1C(=O)Nc1ccc2c(c1)OCO2)c1ccco1 | 8.91 µM (active) | – |
| CCOC(=O)c1c(-c2ccc(C)cc2)csc1NC(=O)C1CC=CCC1C(=O)O (stereo not given) | 12.6 µM (active) | – |
| CO[C@@H](NC(N)=O)C(=O)O | – | -6.36% [at 2.29 µM] |
| CN(C)CC[C@H](c1ccc(Br)cc1)c1ccccn1 | inactive | – |
| COCC(=O)N1CCC2(CCN(Cc3ccccc3OC)CC2)CC1 | inactive | – |
| c1ccc2c(N3CCOCC3)nc(-c3ccoc3)nc2c1 | 1.26 µM (active) | – |
| C1COC(NC(C2CC2)C2CC2)=N1 | inactive | – |
| Cc1ccccc1N=C(N)Nc1ccccc1C | inactive | – |
| CCOC(=O)C(C)Sc1ncc(OC)c(Sc2ccc(Cl)cc2)n1 (stereo not given) | 12.6 µM (active) | – |
| CCCC(=O)Nc1nc2n(n1)C(c1ccccc1)CC(=O)N2 (stereo not given) | inactive | – |
| N#Cc1cccc(-c2cncnc2NCc2ccccc2)c1 | 5.01 µM (active) | – |
| CC1CCCC(NC(=O)CCn2c(=O)oc3ccccc32)C1C (stereo not given) | inactive | – |
| O=C(COC(=O)c1ccccc1Nc1cccc(C(F)(F)F)c1)NCc1ccco1 | 5.01 µM (active) | – |
| NCCCCCC(=O)O | inactive | – |
| FC(F)(F)c1ccccc1-c1nccc(NCc2cccs2)n1 | 1.26 µM (active) | – |
| CN1CCN(c2ncc3nc(CCc4ccccc4)c(=O)n(C)c3n2)CC1 | 12.6 µM (active) | – |
| COc1ccc2[nH]cc(CCNc3cc(-c4cccnc4)ncn3)c2c1 | 3.16 µM (active) | – |
| CCCCN1CCCC[C@H]1C(=O)Nc1c(C)cccc1C | 5.01 µM (active) | – |
| O=c1c(CCc2ccccc2)nc2cncnc2n1-c1ccccc1 | 15.8 µM (active) | – |
| CC1(C)CC(=O)C2=C(C1)Oc1nc3ccccc3cc1C2C(C#N)C#N (stereo not given) | 22.4 µM (active) | – |
| COc1ccc(-c2nc(-c3cccc(C)c3)nc(N3CCN(C)CC3)c2C#N)cc1 | inactive | – |
| CC(C)n1nnnc1SCC(=O)c1ccc2c(c1)OCCO2 | 5.01 µM (active) | – |
| COc1cccc(-c2nc(N(C)C)c3ccccc3n2)c1 | 0.251 µM (active) | – |

| SMILES | AC50 | activity, negative = inhibition |
| --- | --- | --- |
| Cc1ccc(-n2c(SCC(=O)NCc3ccco3)nc3sc4c(c3c2=O)CC(C)(C)SC4)cc1 | inactive | – |
| O=C1[C@H]2[C@H]3[C@H](O)[C@H](O)C/C(=N/OC[C@@H](O)COCc4ccco4)[C@@H]3CC[C@@H]2C(=O)N1Cc1ccc2c(c1)OCO2 | – | -3.61% [at 11.4 µM] |
| CC(=O)n1nc(-c2ccco2)nc1N | 10 µM (active) | – |
| Cn1c(=O)c2c(nc(N3CCN(c4ccccn4)CC3)n2Cc2ccccc2Cl)n(C)c1=O | inactive | – |
| O=C(CCCCC(=O)Nc1c(I)cc(I)c(C(=O)O)c1I)Nc1c(I)cc(I)c(C(=O)O)c1I | inactive | – |
| Brc1ccccc1OCCOCCOc1cccc2cccnc12 | 2.24 µM (active) | – |
| CCC(=O)OCC(=O)[C@@]1(OC(=O)CC)[C@H](C)C[C@@H]2[C@H]3CCC4=CC(=O)C=C[C@]4(C)[C@]3(Cl)[C@@H](O)C[C@@]21C | – | -7.99% [at 25.6 µM] |
| CN[C@]1(C)[C@H]2CC[C@@H](C2)C1(C)C | inactive | – |
| O=C(O)CP(=O)(O)O | inactive | – |
| Cc1ccccc1OCCNc1ccc(C(F)(F)F)cc1[N+](=O)[O-] | 0.891 µM (active) | – |
| CC1CCCC(C)N1C(=O)c1cc(-c2ccc(Cl)c(Cl)c2)on1 (stereo not given) | 5.01 µM (active) | – |
| CSc1nc(C)c2c(n1)N(c1ccc(C(C)C)cc1)CC2 | 2 µM (active) | – |
| CCOC(=O)c1sc(NC(=O)CSc2nc(C)cc(C)n2)c(C#N)c1C | 10 µM (active) | – |
| CCCc1cc(C(=O)Cc2nc3ccccc3s2)c(O)cc1O | 2.24 µM (active) | – |
| CC(=O)Nc1nnc(CCN2CCCCC2)s1 | inactive | – |
| Cc1cccc(NC(=O)CCSc2nc(C)cc(C)n2)c1 | 14.1 µM (active) | – |
| CC(C)CNC(=O)O | – | -14.2% [at 11.4 µM] |
| Cn1cccc1C(=O)N1CCC2(CCN(C(=O)Nc3cccc(F)c3)CC2)CC1 | inactive | – |
| O=C(N/N=C/c1ccccn1)c1ccc(Br)o1 | 6.31 µM (active) | – |
| Cc1nc2cccc([N+](=O)[O-])c2n1CCCN(C)C | – | -16.9% [at 11.4 µM] |
| Cc1ccc(S(=O)(=O)n2c3ccccc3c3nnc(C(=O)c4ccccc4)nc32)cc1 | – | -2.9% [at 11.4 µM] |
| O=C(COC(=O)c1cccnc1)c1ccc(Cl)c(Cl)c1 | 0.891 µM (active) | – |
